Measured potencies and affinities stand elsewhere. Active and inactive are the calls of the source.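 The calls were made as follows: active = compounds lowering cell ATP signal whose fitted half-maximal concentration is at most twice the top tested dose; inconclusive = flat curve with 30 to 70% signal loss, or poor fit; inactive = the rest.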
Test: viability loss in HEK293T cells – cell-based, CellTiter-Glo luminescence, dry powder, set 6, cytotoxicity control, dose response (AID 651949)
Conditions: CellTiter-Glo ATP luminescence, 48 h; series mostly up to 26 µM; activity change, negative = cytotoxicity: at the top concentration

Row | Compound | activity change, negative = cytotoxicity
1 | c1ccc(-c2nnc(SC(c3ccccc3)c3ccccc3)o2)cc1 | -24.1% (inactive)
2 | COc1ccccc1-c1nnc(SCc2ccccc2)o1 | -0.598% (inactive)
3 | N#Cc1ccc(-c2nnc(SCc3ccccc3)o2)cc1 | -23% (inactive)
4 | c1ccc(-c2nnc(SCC3CC3)o2)cc1 | -28.5% (inactive)
5 | c1ccc(-c2nnc(SCCN3CCN(c4ccccc4)CC3)o2)cc1 | -23.5% (inactive)
6 | Brc1ccc(CSc2nnc(-c3ccccc3)o2)cc1 | -4.14% (inactive)
7 | Brc1ccc(-c2nnc(SCc3ccccn3)o2)cc1 | -26.7% (inactive)
8 | c1ccc(-c2nnc(SCc3cscn3)o2)cc1 | -17% (inactive)
9 | c1ccc(-c2nnc(SCc3ccncc3)o2)cc1 | 3.39% (inactive)
10 | O=C(Cc1ccccc1)c1nnc(-c2ccccc2)o1 | -21.1% (inactive)
11 | c1ccc(CSc2nnc(-c3cccnc3)o2)nc1 | 26.4% (inactive)
12 | [O-][n+]1ccccc1CSc1nnc(-c2ccccc2)o1 | -25.5% (inactive)
13 | COc1ccccc1-c1nnc(SCc2ccccn2)o1 | -20.3% (inactive)
14 | FC1(F)CCN(CCSc2nnc(-c3ccccc3)o2)CC1 | -15.2% (inactive)
15 | Cc1cccc(CSc2nnc(-c3ccccc3)o2)c1 | -20.9% (inactive)
16 | O=S(Cc1cn(-c2ccccc2)nn1)c1nnc(-c2ccc(Cl)cc2)o1 (centres undefined) | 10.6% [at 12 µM] (inactive)
17 | c1ccc(COc2nnc(-c3ccccc3)o2)cc1 | 5.38% (inactive)
18 | c1ccc(Cn2cc(CSc3nnc(-c4ccccc4)o3)nn2)cc1 | 2.94% (inactive)
19 | Fc1ccc(CSc2nnc(-c3ccncc3)o2)cc1 | 7.15% (inactive)
20 | FC(F)(F)Oc1ccc(CSc2nnc(-c3ccccc3)o2)cc1 | 14.6% (inactive)

Row | Compound | activity change, negative = cytotoxicity
21 | N#Cc1ccccc1CSc1nnc(-c2ccccc2)o1 | -15.6% (inactive)
22 | CS(=O)(=O)c1ccccc1CSc1nnc(-c2ccccc2)o1 | 16.3% (inactive)
23 | Clc1ccccc1-c1nnc(SCc2ccccc2)o1 | -1.75% (inactive)
24 | N#Cc1cccc(CSc2nnc(-c3ccccc3)o2)c1 | -16.9% (inactive)
25 | Fc1ccccc1-c1nnc(SCc2ccccc2)o1 | 25.8% (inactive)
26 | Cc1cccc(-c2nnc(SCc3ccccc3)o2)c1 | 16.8% (inactive)
27 | FC(F)(F)c1ccccc1CSc1nnc(-c2ccccc2)o1 | -13% (inactive)
28 | CSc1nnc(-c2ccccc2)o1 | 8.23% [at 120 µM] (inactive)
29 | COCCOCCSc1nnc(-c2ccccc2)o1 | 15% (inactive)
30 | Fc1ccc(-c2nnc(SCc3cn(Cc4ccccc4)nn3)o2)cc1 | -12.7% (inactive)
31 | c1ccc(Cn2cc(CSc3nnc(C4CCCC4)o3)nn2)cc1 | -3.83% (inactive)
32 | c1ccc(CSc2nnc(C3CCCCC3)o2)cc1 | -21.4% (inactive)
33 | CS(=O)(=O)c1ccccc1-c1nnc(SCc2ccccc2)o1 | -29.6% (inactive)
34 | c1ccc(CCc2nnc(-c3ccccc3)o2)cc1 | -22.1% (inactive)
35 | Fc1ccc(Cn2cc(CSc3nnc(C4CCCC4)o3)nn2)cc1 | 4.22% (inactive)
36 | FC(F)(F)c1cccc(-c2nnc(SCc3ccccc3)o2)c1 | -5.54% (inactive)
37 | c1ccc(CCc2nnc(SCc3ccccc3)o2)cc1 | -20.1% (inactive)
38 | c1ccc(CSc2nnc(Cc3ccccc3)o2)cc1 | 22% (inactive)
39 | c1ccc(CSc2ncc(-c3ccccc3)o2)cc1 | 8.63% (inactive)
